cytoskel mod = modifiers of cytoskeleton assembly; inhibition, % at 2 µM; 91,000 tested, 0.18% active; HUVEC TNFa F-actin phalloidin imaging, high content;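 active means inhibition above the batch mean plus 3 SD and confirmed as a hit by visual image inspection, cut at about 30% in these data, passing the limit was not always enough; inconclusive means above the inhibition threshold but rejected on visual inspection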
E-sel TNF inh = TNF alpha driven E-selectin expression inhibition; HUVEC TNFa-induced E-selectin immunofluorescence, high content; inhibition, % at 2 µM; 120,000 tested, 0.71% active;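 active means inhibition above the batch mean plus 3 SD, and confirmed as a hit on visual image review, cut at about 43% in these data; inconclusive means passes the inhibition cutoff but fails visual image review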
TNFa cytotox = toxic to HUVEC cells under TNF alpha stimulation | HUVEC TNFalpha-stimulated, Hoechst cell count, imaging | cell count reduction, % at 2 µM | 93,000 tested, 0.17% active | AID 848;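 active means cell count reduction exceeding the screen mean by over 5 SD, scaled to untreated wells per plate, cut at about 78% in these data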;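 further: cells counted after 24 h of TNF alpha exposure following the 1 h pretreatment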
VCAM1 TNFa inh = reduces TNF alpha induced VCAM1 expression in HUVEC. AID 802. 95,000 tested, 0.48% active. HUVEC TNFa-induced VCAM-1 immunofluorescence, high-content imaging. inhibition, % at 2 µM;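 active means inhibition above the batch mean plus 3 SD, with images confirmed as a hit by eye, cut at about 37% in these data; inconclusive means inhibition above that limit but hit not confirmed in images; inactive means inhibition not above that limit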
A number is an active result; n = inactive; u = inconclusive; x = no result given. Hits are enriched below; roughly 1.1% of the tested compounds scored in any of these assays.

SMILES	cytoskel mod	E-sel TNF inh	TNFa cytotox	VCAM1 TNFa inh
c1nc(NCCN2CCOCC2)c2sc3nc(N4CCOCC4)c4c(c3c2n1)CCC4	x	66	x	x
S=C(Nc1cccc2ccccc12)N1CCN(c2ncccn2)CC1	n	n	n	n
Cc1ccc(C(C)n2cc(C(=O)NCCN3CCN(C)CC3)nn2)cc1 (stereo unspecified)	n	71.2	n	n
COc1ccc(CC(=O)Nc2ccc(-c3noc(-c4cccc(OC)c4)n3)cc2)cc1	n	n	n	39.1
Fc1cccc(F)c1CSc1nc2ccccc2[nH]1	x	74.8	n	n
CC(C)(C)C1C/C(=C/c2ccccn2)C(=O)/C(=C/c2ccccn2)C1 (stereo unspecified)	x	100	x	x
COc1ccc(C2CC(=O)C(C3NCCc4ccccc43)=C(O)C2n2cncn2)cc1 (stereo unspecified)	x	n	x	x
Cc1ccc2cc(C#N)c(N3CCCC3)nc2c1C	n	100	n	n
O=C(Nc1nccs1)c1nc(-c2ccccc2)n(-c2ccccc2)n1	n	43.0	n	n
O=C(Cc1cccs1)NCc1ccccc1	x	n	x	x
Cc1nc([N+](=O)[O-])c(Br)n1CC(=O)c1ccc(Br)cc1	n	n	n	40
COc1cc(S(=O)(=O)NC2CCCCC2C)ccc1Cl (stereo unspecified)	n	51	n	n
COc1ccc(/C=N/NC(=O)c2snnc2C)c(OC)c1OC	x	n	x	x
O=C(CCSc1ccccc1)NCC1CCCO1 (stereo unspecified)	n	n	n	n
O=C(CC(c1ccccc1)c1ccccc1)NCC1CCCO1 (stereo unspecified)	n	n	n	41
Cc1n[nH]c(C)c1CCc1nc2c3ccccc3nc(SCC(N)=O)n2n1	n	x	n	n
Fc1ccc(-c2n[nH]c(=S)n2/N=C/c2c[nH]c3ccccc23)cc1	x	61	x	x
CS(=O)(=O)N(CC(=O)NCc1ccco1)Cc1ccc(Cl)cc1	n	n	n	n
Cc1ccc(O)c(NC(=S)NC(=O)c2ccc(-c3ccc(Cl)cc3)o2)c1	n	55	n	n
C=CCn1c(SCC(=O)NC)nc2sc3c(c2c1=O)CCC3	n	80	n	n
Cc1ccc(-n2c(C)cc(C=C(C#N)C#N)c2C)cc1	n	52.0	n	n
COc1cc(NC(=O)CSc2nnc3c(C)cc4c(C)ccc(C)c4n23)c(C(=O)O)cc1OC	x	n	x	x
Cn1cc(SCC(=O)NCCc2ccccc2)c2ccccc21	x	n	x	x
CC(C)C(c1nnnn1Cc1ccc2c(c1)OCO2)N1CCN(C)CC1 (stereo unspecified)	n	42	n	n
CCOC(=O)C1=C(c2ccccc2)O/C(=C(/C#N)C(F)(F)F)S1	n	n	n	56
SMILES	cytoskel mod	E-sel TNF inh	TNFa cytotox	VCAM1 TNFa inh
COc1ccccc1-n1cnc2cc(NCc3ccco3)ccc21	n	n	n	40
CC1(C(=O)OCc2cc(=O)n3cc(Br)ccc3n2)CC1(Cl)Cl (stereo unspecified)	x	n	x	x
CCOC(=O)c1c(NC(=O)COC(=O)c2c(C)noc2C)sc2c1CCC2	n	n	n	n
COc1ccc(CN2CC(C(=O)NCCC3=CCCCC3)CC2=O)cc1 (stereo unspecified)	n	n	n	n
CCC(C)(C)NC(=O)Cc1ccc(OC)c(OC)c1	n	n	n	n
O=C(COC(=O)c1ccccc1Nc1cccc(C(F)(F)F)c1)NCc1ccco1	n	n	n	n
CCOc1ccc2[nH]c(=O)c(CN(CCO)C(=O)c3ccc(F)cc3)cc2c1	n	n	n	n
COc1cc(NC(=O)CN2CCCCC2)c(C)cc1[N+](=O)[O-]	x	n	x	x
N#CC(C#N)=C1C=CC=CN1/C(=C\c1ccco1)C(=O)c1ccc(-c2ccccc2)cc1	x	93	x	x
Cc1ccc(S(=O)(=O)N2CCCCC2)cc1NC(=O)COC(=O)c1ccc(O)cc1	x	n	x	x
CCCCc1c(O)c2ccccc2[nH]c1=O	n	n	n	n
Cc1nc2sc(C(c3ccc(Cl)cc3)N3CC(C)OC(C)C3)c(O)n2n1 (stereo unspecified)	n	n	n	36.5
Cn1cccc1/C=N/n1c(-c2ccccc2)n[nH]c1=S	n	n	n	n
COc1ccc(Br)cc1CN(C)CC(=O)Nc1c(Cl)cccc1Cl	x	68	x	x
O=C(Nc1ccncc1)Nc1ccc(F)cc1F	n	n	n	n
Nn1c(CN2CCCCC2)nc2ccccc2c1=O	n	51	n	n
O=C(Cn1ncc2c(=O)oc3ccccc3c21)N1CCc2ccccc2C1	x	90.5	x	x
Cc1cc(C)cc(-n2nnnc2SCC(=O)Nc2nc(-c3ccc(Cl)cc3)cs2)c1	45	n	n	n
CCC(=O)NC(c1ccc([N+](=O)[O-])cc1)c1c(O)ccc2ccccc12 (stereo unspecified)	n	100	n	n
O=Cc1s/c(=N\S(=O)(=O)c2ccccc2)n(CCCCl)c1Cl	x	72	x	x
C=C1C(=O)[C@@]23[C@H](O)C[C@@H]4C(C)(C)CC[C@H](O)[C@@]4(C)[C@@H]2CC[C@@H]1[C@H]3O	x	58	x	x
COc1cccc(C(=O)Nc2cccc(-c3nc4ncccc4o3)c2C)c1	n	x	n	94
COc1cc(NC(=O)COC(=O)c2nc3nc(C)cc(C)n3n2)cc(OC)c1	n	x	n	n
COc1ccc(N(CC(=O)NC2CCCCC2)C(=O)CNC(=O)c2ccco2)cc1OC	n	n	n	n
COc1ccc(Cn2nnnc2C(c2cccs2)N2CCSCC2)cc1 (stereo unspecified)	n	x	88	87
SMILES	cytoskel mod	E-sel TNF inh	TNFa cytotox	VCAM1 TNFa inh
CC(C)C(OC(=O)c1ccco1)C(=O)NC1CCCCC1 (stereo unspecified)	n	n	n	n
CCOc1ccc2nc(SCC(=O)N(C)C)[nH]c2c1	n	n	n	n
CC(OC(=O)c1ccco1)C(=O)NC1CCCCC1 (stereo unspecified)	n	86	n	n
CCNc1nc(NCC)n2c(SCc3ccc(F)cc3)nnc2n1	n	n	88	91
Cc1nn(C2CCS(=O)(=O)C2)c(Cl)c1/C=C/C(=O)OCC(=O)Nc1ccc2c(c1)OCO2 (stereo unspecified)	x	n	x	x
CCOC(=O)c1c(NC(=O)COC)sc2c1CCCC2	n	52.6	n	n
COc1ccc(N(CC(=O)NC2CCCC2)C(=O)c2ccc(N3CCCCC3)nc2)cc1	n	n	n	n
O=C(Cc1cccs1)NCc1ccncc1	n	64	n	n
Cc1ccc(CCN2C(=O)CCC2(C)C(=O)NCc2cccnc2)cc1 (stereo unspecified)	n	n	n	n
CCC(C)n1c(SCC(=O)/C(C#N)=C(\C)N)nc2ccccc2c1=O (stereo unspecified)	x	n	x	x
COc1ccccc1CNC(=O)CSc1nnc2ccc(-c3cccnc3)nn12	x	84	x	x
Cc1ccccc1C(=O)c1cccn1CC(=O)NCc1ccco1	n	62	n	n
Cc1ccc(OS(=O)(=O)c2ccccc2)c(/C=N/N=C2\NC(=O)C(C)S2)c1 (stereo unspecified)	n	n	n	n
Cc1cc(-n2nnc3ccccc32)nc2ccccc12	n	n	n	n
CCCCN(C(=O)NC(=O)Nc1cccc(C)c1C)S(C)(=O)=O	n	x	n	90
COc1ccc(/C=N/NC(=O)C(C)n2cnc3ccccc3c2=O)cc1OC (stereo unspecified)	x	96	x	x
CCn1c(O)c(N=NC(=O)c2cccs2)c2ccccc21	x	n	x	x
Cc1ccc(NC(=O)N2CCC(C(=O)NCCC3=CCCCC3)CC2)cc1	n	40.0	n	n
Cc1cc(S(=O)(=O)NCCN2CCOCC2)c(C)s1	65.4	n	n	n
COc1ccc(Br)cc1C(=O)O	x	96.8	x	x
C=CCn1c(SCC(=O)OC)nc2sc3c(c2c1=O)CCN(C)C3	n	n	n	n

Assay outcomes deposited in PubChem by Columbia University Molecular Screening Center.
